From PubChem BioAssay
Compounds with a hit are over-represented: about 31% of the library has one in this group of screens.
CYP2C19 inh – inhibitors of human CYP2C19; P33261; CYP2C19 Supersomes, luciferin-H EGE luminescence, 30 min; inhibition, % at 5 µM; actives 21% (n = 96,000); AID 778;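 active = CYP2C19 inhibition above a set limit at 5 µM in the primary screen, cut at about 50% in these data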
Target sequence (P33261 whole entry, looked up): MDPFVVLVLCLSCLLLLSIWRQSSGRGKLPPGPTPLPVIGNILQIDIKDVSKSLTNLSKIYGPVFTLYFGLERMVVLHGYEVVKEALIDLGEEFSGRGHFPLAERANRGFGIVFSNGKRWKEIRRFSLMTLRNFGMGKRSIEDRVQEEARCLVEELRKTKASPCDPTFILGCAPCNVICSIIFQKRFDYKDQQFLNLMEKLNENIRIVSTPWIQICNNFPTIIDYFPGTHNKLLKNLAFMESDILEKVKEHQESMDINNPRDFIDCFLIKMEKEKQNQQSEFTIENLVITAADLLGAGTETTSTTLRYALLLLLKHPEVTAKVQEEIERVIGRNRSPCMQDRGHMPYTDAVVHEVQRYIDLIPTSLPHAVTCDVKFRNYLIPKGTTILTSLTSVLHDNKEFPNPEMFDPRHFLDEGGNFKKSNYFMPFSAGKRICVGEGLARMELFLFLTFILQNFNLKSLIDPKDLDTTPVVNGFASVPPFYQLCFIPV
CYP2C19 activ – activators of human cytochrome P450 2C19; P33261; activation factor at 5 µM; 96,000 tested, under 10 active; recombinant CYP2C19, luciferin-H EGE luminescence; hits give high values; 0 = fully inhibited enzyme, 1 = untreated enzyme;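 active = activation factor of at least 2 at 5 µM in the primary screen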
CYP2C9 act – activators of human CYP2C9 | recombinant CYP2C9, luciferin-H conversion, luminescence; hits give high values; factor 1 = untreated enzyme, 0 = blocked | activation factor at 5 µM | actives 1.4% (n = 96,000);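 active = activation factor of 2 or more for CYP2C9 at a 5 µM dose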
CYP2C9 inhib – inhibitors of human CYP2C9; CYP2C9 Supersomes, luciferin-H conversion, luminescence; AID 777; P11712; inhibition, % at 5 µM; actives 20% (n = 96,000);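 active = blocking of liver enzyme CYP2C9 beyond about 50% at 5 µM, limit read from the data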
PLAP activator – human PLAP activation. P05187. purified PLAP enzyme, luminescent substrate read-out; hits give high values. activation fold at 20 µM. actives 1.2% (n = 96,000). AID 696; in the data active = activation fold above about 2
Large screens that a line does not name were inactive.

c1csc(Cc2nn3c(-c4ccncc4)nnc3s2)c1	CYP2C19 inh 98, CYP2C9 inhib 80
COc1ccccc1OC(=O)c1ccc(SC)cc1OC	none
O=C(Cc1cn2ccsc2n1)NCCc1ccc(F)cc1	CYP2C19 inh 71.5
Cc1nn(-c2ccccc2)c2c1C(c1cccnc1)N1C=C(S(=O)(=O)N3CCCCC3)C=CC1=N2 (stereo not drawn)	none
Cc1nn(-c2ccccc2)c(C)c1/C=N/NC(=O)c1cc(-c2ccc(Br)s2)[nH]n1	CYP2C19 inh 76.6, CYP2C9 inhib 84.0
CCOC(=O)c1ccccc1NC1c2ccccc2C(=O)N1C1CCN(C(=O)OCC)CC1 (stereo not drawn)	none
O=C(c1sc2ccccc2c1Cl)N(Cc1cccs1)C1CCS(=O)(=O)C1 (stereo not drawn)	CYP2C9 inhib 53
COc1ccc(N2CCN(C(=N)/C(C(C)=O)=C(\C)O)CC2)cc1	none
COC(=O)COc1ccc(S(=O)(=O)Nc2ccccc2C(=O)OC)cc1	CYP2C19 inh 95.6, CYP2C9 act 2
COc1cccc(C(=O)/C=C/Nc2cc(C)ccc2O)c1	PLAP activator 2.9
CC(=O)c1c(C)[nH]c(C(=O)NC2=NCCS2)c1C	CYP2C9 inhib 64
Cn1cc([N+](=O)[O-])c(C(=O)Nc2ccn(Cc3c(F)c(F)cc(F)c3F)n2)n1	none (no result: PLAP activator)
CCOC(=O)Cn1c(=O)c2c(nc3n2CCN3Cc2ccccc2)n(C)c1=O	none
CN(CCc1ccccn1)S(=O)(=O)c1ccccc1F	CYP2C19 inh 64
COc1ccc(S(=O)(=O)N(Cc2cc3cc(C)ccc3[nH]c2=O)CC2CCCO2)cc1 (stereo not drawn)	CYP2C9 inhib 60
Cc1ccc2c(CC(=O)N3CCc4ccccc43)coc2c1	CYP2C19 inh 79
Cc1cc(Cl)c(S(=O)(=O)N2CCN(c3ccc(F)cc3)CC2)cc1OCC(N)=O	none
O=C(CSc1oc(-c2ccco2)nc1S(=O)(=O)c1ccc(Cl)cc1)NCC1CCCO1 (stereo not drawn)	CYP2C19 inh 76
COC(=O)c1c(F)c(F)c(NCCO)c(F)c1F	none
CS(=O)(=O)NCCSCc1ccco1	none
O=S(=O)(c1ccc(C2CCCCC2)cc1)N1CCN(c2ncccn2)CC1	none
O=C(Nc1ccccc1-c1nc2ccccc2s1)c1cccnc1Cl	none
O=C(c1cc2ccccc2oc1=O)N1CCN(c2ccccn2)CC1	CYP2C19 inh 77.1
CCCC(=O)Nc1ccc(Br)c(Cl)c1	CYP2C19 inh 60
COc1ccc(S(=O)(=O)N(C)CC(=O)NCc2cccnc2)cc1OC	none
COc1ccc(OC)c(CNn2c(-c3cccc(C)c3)nc3ccccc3c2=O)c1	CYP2C19 inh 89, CYP2C9 inhib 80
CCOC(=O)c1cccc(NC(=O)COc2ccc([N+](=O)[O-])cc2)c1	CYP2C19 inh 57, CYP2C9 inhib 77
CCCc1nc(N)c(C#N)c(-c2cccnc2)c1CC	CYP2C19 inh 60.6
CCC(C(=O)Nc1nccs1)(C(F)(F)F)C(F)(F)F	CYP2C9 inhib 78
FC(F)(F)c1nnc2sc(-c3cccs3)nn12	none
CC1=CC(C)C2C(=O)N(CCC[N+](C)(C)C)C(=O)C2C1 (stereo not drawn)	none
CCOC(=O)c1c(C)[nH]c(C(=O)COC(=O)CCC2CCCC2)c1C	CYP2C9 inhib 82
Cc1ccc(CNC(=O)CCc2nc3ccccc3c(=O)[nH]2)cc1	none
Cc1ccc(C(=O)Nc2ccccc2-c2ccccc2)cc1[N+](=O)[O-]	CYP2C9 inhib 50
CC(=O)Nn1cnc2c(c1=O)C1(CCCCC1)Cc1ccccc1-2	none
CC(C)CCNC(=O)Cn1c2c(c(-c3ccccc3Cl)cc1=O)CCC2	CYP2C9 inhib 62
O=C(CNS(=O)(=O)c1ccc(Br)s1)N1CCCC1	CYP2C19 inh 64.1
COCCn1c(SCCCC(=O)c2ccc(Br)cc2)nnc1-c1ccncc1	CYP2C19 inh 93.8, CYP2C9 inhib 84.6
O=C(CSc1nc(-c2ccccc2)nc2c1CCCC2)N1CCOCC1	none
Cn1c(SCC(=O)c2ccc(F)cc2)nnc1-c1cnccn1	none
CCCc1cc(=O)[nH]c(SCC(=O)Nc2ccc(OC(F)F)cc2)n1	none
Cc1ccc(OCC(O)Cn2c3ccccc3c3ccccc32)cc1 (stereo not drawn)	CYP2C19 inh 63, CYP2C9 inhib 60
CCn1c(SCC(=O)Nc2ccccc2-c2ccccc2)nnc1-c1ccoc1C	CYP2C19 inh 80, CYP2C9 inhib 86
Cc1ccc(S(=O)(=O)N(CCO)c2cc3c(s2)CCCC3)cc1	CYP2C19 inh 99.3
O=C(COc1ccc([N+](=O)[O-])cc1)NN=C1CCCC1	none
Cc1ccccc1NC(C)C(=O)N/N=C/c1ccccc1OCc1cccc(Br)c1 (stereo not drawn)	CYP2C9 inhib 76.4
O=C(NNC(=O)c1ccccc1F)c1cccc(Cl)c1	none
O=C(O)CC(CNS(=O)(=O)c1ccccc1)c1ccccc1 (stereo not drawn)	none
CC(=O)NC(CCS(C)(=O)=O)C(=O)N1CCc2ccccc21 (stereo not drawn)	none
O=C(Oc1ccccc1)N1CCN(c2ccc(F)cc2)CC1	CYP2C19 inh 85
C=CCN1CC(c2nc3ccccc3n2CCOc2ccccc2)CC1=O (stereo not drawn)	CYP2C19 inh 60, CYP2C9 inhib 73
COc1cccc(NC(=O)COC(=O)c2cccnc2)c1	CYP2C19 inh 66.6
N#CC1=C(Nc2ccccc2)SC=C(c2ccc(Br)cc2)N=C1N1CCOCC1	none
COc1ccc(N2CC(O)=C(c3nc4ccccc4s3)C2=N)c(OC)c1	CYP2C19 inh 55
CCOc1ccc(OCC)c(NC(=O)C2CCN(c3nn4c(=O)cc(C)nc4s3)CC2)c1	none
COCCOC(=O)C1=C(C)OC(N)=C(C#N)C1c1ccc2c(c1)OCO2 (stereo not drawn)	CYP2C19 inh 80, CYP2C9 inhib 68
COc1ccc2cc(CN(C(=O)Nc3ccccc3OC)C3CCCC3)c(=O)[nH]c2c1	CYP2C9 inhib 51
Fc1cccc(Cl)c1Cn1nnc(-c2ccc3c(c2)OCO3)n1	none
CCOc1cccc(C2C(C#N)=C(N)Oc3cc(C)n(Cc4ccccn4)c(=O)c32)c1OCC (stereo not drawn)	none
S=C(c1ccc2c(c1)OCO2)N1CCCCCC1	CYP2C19 inh 99.2, CYP2C9 inhib 54.6
CCN(CC)S(=O)(=O)c1cc(C(=O)n2cccn2)c(Cl)cc1Cl	CYP2C19 inh 66.1, CYP2C9 act 2.3
Oc1cccc2ccc(Nc3ccccn3)nc12	none
CCN(CC)c1ccc(-n2cc3c(=O)n(C)c(=O)n(C)c3c2)cc1	none
O=C(Cn1c(=O)sc2ccccc21)Nc1ccccc1C(=O)O	CYP2C9 inhib 85.0
